Experimental data from PubChem BioAssay.
Active and inactive are the calls of the source.

Legend:
[1] = tested on: Plasmodium falciparum Sir2 (PF13_0152, Sir2A); experiment: Plasmodium falciparum Sir2A binding compounds – biochemical, small-molecule microarray, 635 nm fluorescence, primary screen (AID 1098); settings: fluorescence 635 nm, higher = more signal;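 also: score merges spot fluorescence intensity with its signal-to-noise ratio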
[2] = probe aDKK1 binding to arrayed compounds – biochemical, biotinylated probe, 635/667 nm fluorescence, primary screen (AID 1099); settings: small-molecule microarray, higher = more signal;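 also: score merges 667nm spot fluorescence with signal to noise across triplicate slides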
[3] = probe aCHRDL2 binding to arrayed compounds – biochemical, biotinylated probe, 635/667 nm fluorescence, primary screen (AID 1100); settings: small-molecule microarray, higher = more signal
[4] = change in splice reporter luminescence, either direction, cell-based, HEK293, spliceosome inhibition project, primary screen (AID 1101); settings: HEK293 splicing luciferase reporter, 24 h, higher = more signal, called active from +8 up or from −8 down;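 also: HEK293 cells carrying a splicing-competent luciferase reporter gene; test concentration not given here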
[5] = target: Fibroblast growth factor 10 (Homo sapiens) (UniProt O15520); experiment: compounds binding fibroblast growth factor 10 – biochemical, small-molecule microarray, 635 nm fluorescence, primary screen (AID 1102); settings: FGF10 binding, fluorescence 635 nm, higher = more signal
Fibroblast growth factor 10 (Homo sapiens), sequence (O15520 whole entry, looked up): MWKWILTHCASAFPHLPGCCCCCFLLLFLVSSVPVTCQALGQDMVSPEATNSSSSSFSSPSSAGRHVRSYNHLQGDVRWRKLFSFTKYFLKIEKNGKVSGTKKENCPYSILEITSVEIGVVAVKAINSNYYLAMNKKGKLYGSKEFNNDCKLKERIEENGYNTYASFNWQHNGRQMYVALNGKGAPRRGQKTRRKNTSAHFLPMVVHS

[6] = tested on: glycogen synthase kinase-3 (GSK3A per assay name; protocol says GSK3B); experiment: compounds binding glycogen synthase kinase-3 – biochemical, small-molecule microarray, 635 nm fluorescence, GSK3A, primary screen (AID 1103); settings: fluorescence 635 nm, higher = more signal; also: the record names both GSK3A and GSK3B
[7] = target: Epidermal growth factor receptor (Homo sapiens) (UniProt P00533); experiment: compounds binding epidermal growth factor receptor – biochemical, small-molecule microarray, 635 nm fluorescence, primary screen (AID 1104); settings: EGFR binding, higher = more signal;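 also: score merges 667 nm emission intensity with spot signal to noise over triplicate slides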
Epidermal growth factor receptor (Homo sapiens), sequence (P00533 whole entry, looked up): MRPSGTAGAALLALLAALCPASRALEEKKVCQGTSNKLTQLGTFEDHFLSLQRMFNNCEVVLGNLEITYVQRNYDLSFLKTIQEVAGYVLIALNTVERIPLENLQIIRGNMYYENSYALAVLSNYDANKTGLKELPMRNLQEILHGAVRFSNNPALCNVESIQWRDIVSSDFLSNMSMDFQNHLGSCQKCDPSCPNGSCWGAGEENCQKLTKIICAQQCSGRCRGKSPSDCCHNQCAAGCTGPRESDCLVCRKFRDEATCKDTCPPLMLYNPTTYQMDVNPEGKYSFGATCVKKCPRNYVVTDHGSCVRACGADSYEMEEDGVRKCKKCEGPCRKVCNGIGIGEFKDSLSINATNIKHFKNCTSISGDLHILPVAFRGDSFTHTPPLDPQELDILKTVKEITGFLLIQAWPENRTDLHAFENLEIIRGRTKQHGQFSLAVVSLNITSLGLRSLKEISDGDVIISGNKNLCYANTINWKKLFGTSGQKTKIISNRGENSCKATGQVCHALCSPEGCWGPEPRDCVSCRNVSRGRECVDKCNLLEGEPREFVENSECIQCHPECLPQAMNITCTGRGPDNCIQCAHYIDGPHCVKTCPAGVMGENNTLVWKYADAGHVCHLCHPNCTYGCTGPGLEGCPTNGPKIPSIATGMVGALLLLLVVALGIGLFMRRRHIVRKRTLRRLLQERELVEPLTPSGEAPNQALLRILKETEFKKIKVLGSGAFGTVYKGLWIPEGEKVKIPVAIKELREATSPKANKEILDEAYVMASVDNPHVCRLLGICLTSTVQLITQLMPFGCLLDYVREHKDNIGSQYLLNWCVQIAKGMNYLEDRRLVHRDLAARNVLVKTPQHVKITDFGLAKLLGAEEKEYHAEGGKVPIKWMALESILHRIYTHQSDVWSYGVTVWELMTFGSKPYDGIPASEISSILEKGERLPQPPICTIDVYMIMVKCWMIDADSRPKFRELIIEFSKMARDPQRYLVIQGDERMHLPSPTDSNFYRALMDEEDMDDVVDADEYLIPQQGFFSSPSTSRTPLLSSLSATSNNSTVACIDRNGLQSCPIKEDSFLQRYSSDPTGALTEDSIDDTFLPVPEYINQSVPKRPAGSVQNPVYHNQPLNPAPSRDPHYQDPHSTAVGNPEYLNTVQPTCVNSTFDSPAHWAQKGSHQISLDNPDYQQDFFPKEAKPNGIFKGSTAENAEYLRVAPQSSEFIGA

[8] = target: Follistatin-related protein 3 (Homo sapiens) (UniProt O95633); experiment: compounds binding follistatin-related protein 3 – biochemical, small-molecule microarray, 635 nm fluorescence, primary screen (AID 1105); settings: FSTL3 binding, higher = more signal;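 also: score merges emission near 667 nm and signal to noise per printed spot across three slides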
Follistatin-related protein 3 (Homo sapiens), sequence (O95633 whole entry, looked up): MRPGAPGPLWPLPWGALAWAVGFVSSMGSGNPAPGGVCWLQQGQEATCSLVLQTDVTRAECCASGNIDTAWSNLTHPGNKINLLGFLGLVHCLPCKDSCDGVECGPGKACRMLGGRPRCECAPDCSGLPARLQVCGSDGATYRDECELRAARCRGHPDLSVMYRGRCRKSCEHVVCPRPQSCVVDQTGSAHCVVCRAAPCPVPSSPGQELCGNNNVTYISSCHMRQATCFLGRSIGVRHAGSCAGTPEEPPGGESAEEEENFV

[9] = target: Dickkopf-related protein 1 (Homo sapiens) (UniProt O94907); experiment: small molecules binding DKK1 protein – biochemical, small-molecule microarray, 635 nm fluorescence scan, primary screen (AID 1106); settings: higher = more signal;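 also: score merges emission near 667 nm with signal to noise over three replicate slides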
Dickkopf-related protein 1 (Homo sapiens), sequence (O94907 whole entry, looked up): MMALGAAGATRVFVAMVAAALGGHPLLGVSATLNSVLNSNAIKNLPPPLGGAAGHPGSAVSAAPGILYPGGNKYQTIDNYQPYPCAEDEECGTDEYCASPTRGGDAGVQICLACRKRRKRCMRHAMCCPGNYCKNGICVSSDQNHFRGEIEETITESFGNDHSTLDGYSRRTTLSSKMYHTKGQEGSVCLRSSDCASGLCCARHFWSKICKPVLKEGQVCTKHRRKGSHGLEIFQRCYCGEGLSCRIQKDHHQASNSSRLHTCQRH

[10] = tested on: Inhibin beta A chain (activin A); experiment: small molecules binding activin A – biochemical, small-molecule microarray, 635 nm fluorescence scan, primary screen (AID 1107); settings: INHBA, higher = more signal;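 also: mouse activin A protein probed at 4.33 µg/mL on printed slides; score merges bound-protein fluorescence near 667 nm with spot signal-to-noise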
[11] = tested on: Human papillomavirus type 1a protein E7 (residues 44-93); experiment: small molecules binding HPV E7 44-93 – biochemical, small-molecule microarray, residues 44-93, 635 nm fluorescence, primary screen (AID 1108); settings: fluorescence 635 nm, higher = more signal;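 also: E7 fragment applied at 1 µg/mL in TBST for 1 h at 4 C; score combines spot fluorescence with its signal to noise ratio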
[12] = hepatitis C replication reporter changes, two-sided – Huh7 cells, luciferase reporter, HCV replication inhibitor project, primary screen (AID 1109); settings: Huh7 HCV replicon luciferase reporter, 48 h; higher = more signal;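 also: huh7 hepatoma cells harbouring a luciferase neomycin HCV replicon reporter; luciferase luminescence as measure of HCV replicon replication; test concentration not given here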
[13] = target: Left-right determination factor 2 (Homo sapiens) (UniProt O00292); experiment: small molecules binding LEFTY2 protein – biochemical, small-molecule microarray, 635 nm fluorescence scan, primary screen (AID 1110); settings: higher = more signal
Left-right determination factor 2 (Homo sapiens), sequence (O00292 whole entry, looked up): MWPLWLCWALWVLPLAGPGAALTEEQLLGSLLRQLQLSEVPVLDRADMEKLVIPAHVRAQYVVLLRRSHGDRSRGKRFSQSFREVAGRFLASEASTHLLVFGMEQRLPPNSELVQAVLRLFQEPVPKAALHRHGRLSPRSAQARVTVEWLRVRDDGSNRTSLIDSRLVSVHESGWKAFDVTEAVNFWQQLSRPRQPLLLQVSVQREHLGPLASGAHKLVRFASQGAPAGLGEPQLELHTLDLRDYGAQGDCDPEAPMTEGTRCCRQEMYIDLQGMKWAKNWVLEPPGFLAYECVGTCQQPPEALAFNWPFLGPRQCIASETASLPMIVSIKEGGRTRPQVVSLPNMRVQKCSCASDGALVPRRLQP

[14] = target: Calmodulin-1 (Homo sapiens) (UniProt P0DP23); experiment: small molecules binding calmodulin-1 with EGTA – biochemical, small-molecule microarray, Cy5-labelled CALM1, profiling panel (AID 1111); settings: Cy5-CALM1 binding fluorescence, higher = more signal;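 also: labelled calmodulin applied in Tris saline Tween buffer holding calcium plus EGTA and DTT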
[15] = target: Calmodulin-1 (Homo sapiens) (UniProt P0DP23); experiment: small molecules binding Ca-loaded calmodulin-1 – biochemical, small-molecule microarray, Cy5-labelled CALM1, plus calcium, artefact control for SMM control-protein annotation, profiling panel (AID 1112); settings: Cy5-CALM1 binding fluorescence, higher = more signal;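 also: score merges spot fluorescence with signal to noise from triplicate slides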
[16] = probe aWnt5a binding to arrayed compounds – biochemical, biotinylated probe, 635/667 nm fluorescence, primary screen (AID 1113); settings: small-molecule microarray, higher = more signal;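 also: score merges 667 nm fluorescence intensity with signal-to-noise per printed feature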
[17] = probe aShh binding to arrayed compounds – biochemical, biotinylated probe, 635/667 nm fluorescence, primary screen (AID 1114); settings: small-molecule microarray, higher = more signal;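 also: probe is biotin-labelled aShh protein from a stem cell growth factor screen; measures binding of labelled protein to compounds printed on the slide; score merges feature fluorescence at 667 nm with signal-to-noise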
[18] = probe aNog binding to arrayed compounds – biochemical, biotinylated probe, 635/667 nm fluorescence, primary screen (AID 1115); settings: small-molecule microarray, higher = more signal;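 also: probe is biotinylated aNog protein used at 0.15 µg/mL for 1 h at 4 C; z-score combines 667 nm fluorescence of each spot with its signal to noise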
[19] = target: Torsin-1A-interacting protein 1 (Homo sapiens) (UniProt Q5JTV8); experiment: compound microarray binding of lysate hLAP1 – cell lysate, small-molecule microarray, COS7 lysate, 635/667 nm fluorescence, primary screen (AID 1116); settings: 635 nm fluorescence, higher = more signal
Torsin-1A-interacting protein 1 (Homo sapiens), sequence (Q5JTV8 whole entry, looked up): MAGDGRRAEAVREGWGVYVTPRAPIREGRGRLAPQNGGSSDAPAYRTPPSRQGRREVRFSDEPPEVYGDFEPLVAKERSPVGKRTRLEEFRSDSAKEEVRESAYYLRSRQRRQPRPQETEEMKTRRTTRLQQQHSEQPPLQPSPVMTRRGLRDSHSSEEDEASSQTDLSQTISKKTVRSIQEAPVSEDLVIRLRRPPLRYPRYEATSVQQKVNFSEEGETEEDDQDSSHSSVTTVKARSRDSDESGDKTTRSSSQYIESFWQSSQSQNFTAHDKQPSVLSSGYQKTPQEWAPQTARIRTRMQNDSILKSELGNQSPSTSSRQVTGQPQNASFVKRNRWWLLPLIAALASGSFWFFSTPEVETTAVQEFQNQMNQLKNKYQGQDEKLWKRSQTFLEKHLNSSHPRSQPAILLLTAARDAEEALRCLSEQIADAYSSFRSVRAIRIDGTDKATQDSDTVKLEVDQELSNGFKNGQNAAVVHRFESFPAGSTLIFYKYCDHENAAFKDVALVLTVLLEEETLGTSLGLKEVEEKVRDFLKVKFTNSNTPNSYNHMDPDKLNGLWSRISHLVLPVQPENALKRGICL

[20] = target: Alpha-bungarotoxin (Bungarus multicinctus) (UniProt P60615); experiment: compounds binding labelled alpha-BTX control protein – biochemical, small-molecule microarray, Alexa647 label, 635/667 nm fluorescence, artefact control for SMM control protein annotation, profiling panel (AID 1117); settings: alpha-BTX-A647 binding fluorescence, higher = more signal
Alpha-bungarotoxin (Bungarus multicinctus), sequence (P60615 whole entry, looked up): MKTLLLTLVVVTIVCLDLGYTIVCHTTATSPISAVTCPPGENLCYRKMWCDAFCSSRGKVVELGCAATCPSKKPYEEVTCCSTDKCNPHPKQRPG

| Compound | composite z-score [1] | composite z-score [2] | composite z-score [3] | z-score [4] | composite z-score [5] | composite z-score [6] | composite z-score [7] | composite z-score [8] | composite z-score [9] | composite z-score [10] | composite z-score [11] | z-score [12] | composite z-score [13] | composite z-score [14] | composite z-score [15] | composite z-score [16] | composite z-score [17] | composite z-score [18] | composite z-score [19] | composite z-score [20] |
| --- | --- | --- | --- | --- | --- | --- | --- | --- | --- | --- | --- | --- | --- | --- | --- | --- | --- | --- | --- | --- |
| CC(C)C(=C=CC[C@H](O)c1cccc(OCCO)c1)C[C@H](O)c1cc(Cl)cc(Cl)c1O | 0.507 | -0.217 | 0.0419 | -0.747 (inactive) | 1.43 | 0.0728 | -0.388 | 0.544 | -0.0693 | 0.346 | 0.851 | -0.583 | 0.155 | -0.0005 | -0.698 | -0.126 | 0.23 | 0.0083 | 0.488 | 0.986 |
| O=C1O[C@H](c2ccccc2)[C@H](c2ccccc2)N2[C@H]1[C@@H](C(=O)N1CCN(c3ncccn3)CC1)[C@]1(C(=O)Nc3ccc(C#CC4(O)CCCCCC4)cc31)[C@H]2c1ccc(OCCO)cc1 | 1.82 | 0.695 | 0.731 | -0.604 (inactive) | 1.45 | 1.33 | 1.38 | 1.21 | 1.42 | 0.86 | 1.44 | -1.58 | 1.51 | 2.26 | 1.24 | 0.793 | 0.543 | 2.34 | 3.93 | 2.81 |
| C=C(C(=O)CC[C@@H](OC(C)=O)c1ccc(CO)o1)C(C)C | -0.78 | -0.418 | -0.298 | 0.993 (inactive) | 0.826 | 0.482 | -0.289 | 1.39 | 0.536 | 1.41 | -0.306 | -1.25 | 0.13 | -0.299 | -0.89 | -0.1 | 0.213 | 0.149 | 1.73 | 0.844 |
| O=C1O[C@H](c2ccccc2)[C@H](c2ccccc2)N2[C@H]1[C@@H](C(=O)NC[C@H](O)c1ccccc1)[C@]1(C(=O)Nc3ccc(C#CCCO)cc31)[C@H]2c1ccc(OCCO)cc1 | 1.58 | 0.222 | 0.0751 | 0.613 (inactive) | 0.575 | 0.739 | 0.037 | 0.701 | 0.264 | 0.503 | 1.1 | -1.32 | -0.312 | 1.1 | 0.547 | -0.0758 | 0.241 | 0.509 | 0.213 | 1.16 |
| [N-]=[N+]=Nc1ccccc1[C@H]1OC(c2ccc(OCCCO)cc2)=N[C@@]1(Cc1ccccc1)C(=O)N1CCCCC1 | 0.813 | 1.04 | 1.13 | 1.35 (inactive) | 1.45 | 0.99 | 0.422 | 1.11 | 1.18 | 1.03 | 1.45 | -2.13 | 0.346 | 1.53 | 0.735 | 0.299 | 0.204 | 1.28 | 2.12 | 1.53 |
| CCOC(=O)C1CCCCN1 (stereo not given) | 0.19 | 1.06 | -0.193 | -0.283 (inactive) | 0.946 | 0.682 | 0.403 | 0.653 | 0.516 | -0.104 | 0.728 | 0.417 | 0.4 | -0.178 | -0.483 | 0.312 | 0.444 | 0.144 | 0.488 | 0.54 |
| COc1ccc([Si](C)(C)[C@H]2[C@H](CC(=O)N(CCO)Cc3ccccc3)O[C@@]3(C(=O)N(Cc4cccc(N5CCOC5=O)c4)c4ccccc43)[C@@H]2C)cc1 | 1.18 | -0.21 | 0.0284 | -2.44 (inactive) | 0.0549 | 0.616 | 0.232 | 0.324 | 0.179 | 0.81 | 0.671 | -4.06 | 0.498 | 0.107 | -0.48 | -0.154 | -0.147 | -0.318 | 0.0843 | 0.429 |
| COCCOC(=O)N1C(=O)[C@@]2(c3cc(C#CC4=CCCCC4)ccc31)[C@H](c1ccc(O)cc1)N1[C@H](c3ccccc3)[C@H](c3ccccc3)OC(=O)[C@H]1[C@@H]2C(=O)N1CCN(c2ncccn2)CC1 | -0.0148 | -0.222 | 0.649 | -0.297 (inactive) | -0.769 | -0.858 | -1.04 | -1.85 | -1.22 | -0.918 | -0.444 | -0.131 | -0.742 | -0.676 | 0.451 | -0.195 | -0.138 | -0.445 | -0.201 | -1.11 |
| CC=CC(O)C1C=CC2C(=O)N(c3ccccc3)C(=O)C2N1Nc1ccccc1F (stereo not given) | 0.32 | 1.24 | 0.76 | 0.095 (inactive) | 0.169 | -0.352 | 0.114 | -0.0808 | 0.0324 | 1.21 | 0.286 | -0.536 | -0.0207 | 0.416 | 0.213 | 0.339 | 0.429 | 1.07 | 0.0757 | 0.437 |
| COC(=O)c1c(CC[C@@H](CO)NC(=O)N2CCC[C@H]2Cn2cc(Cc3ccccc3)nn2)oc(C(C)=O)c1C(=O)OC | 0.787 | -0.0956 | -0.553 | -0.311 (inactive) | 0.572 | 0.0908 | -0.0867 | 0.92 | 0.135 | 0.268 | 0.916 | 0.139 | -0.0041 | -0.128 | -0.658 | -0.0778 | -0.167 | 0.113 | 0.0411 | 0.17 |
